# Screening data as filed in PubChem.
# The list is not random: actives were taken first. Their share in the collection is about 8.7%.
# VACV Venus inh: vaccinia inhibition (Venus reporter); hit rate 0.46% among 330,000; Vaccinia virus Venus reporter expression, fluorescence; Potency, µM (titrated, usually from 36.5 µM), usual class: inhibitors; calls by dose curve; tested in A549 cells; note: nearly all actives have a fitted effect of over 30% in size
# AMA1 RON2 block: inhibitors of Plasmodium falciparum AMA1-RON2 interaction; AlphaScreen AMA1-biotinylated RON2 peptide binding; Potency, µM (series often up to 58.2 µM), actives largely listed as inhibitors; hit rate 0.2% among 360,000; AID 720542; note: nearly all actives have a fitted effect of over 45% in size
#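 AMA1 (3D7) with his tag at 25 nM final met compounds first, then biotinylated RON2 peptide at 25 nM; detection used donor plus acceptor beads, 10 µg/mL apiece, read by AlphaScreen after 30 min at room temperature.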
# Pf growth 96h: P. falciparum growth inhibition at 96 hour, primary screen for plastid delayed-death inhibitors; P. falciparum luciferase reporter growth, 96 h; Potency, µM (highest dose often 28.7 µM), most hits filed as inhibitors; AID 504834; hit rate 6.9% among 320,000
#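 Plates of compound plus infected erythrocytes (2% hematocrit, 0.05% parasitemia final) incubate 96 hours, 37 C, 5% CO2. Detection reagent added; reduced luminescence from the parasites' luciferase reporter flags inhibition.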
# Pf growth 48h: P. falciparum growth inhibition at 48 hours (one generation). P. falciparum luciferase growth in erythrocytes, 48 h. Potency, µM (titrated, usually from 28.7 µM), hits mostly inhibitors. hit rate 5.9% among 310,000. AID 504832
#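 First compound was added to culture medium, then infected red cells at 0.1% parasitemia and 2% hematocrit (final). After incubation at 37 C under 5% CO2, luciferase detection reagent was dispensed and light output recorded.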
# Vaccinia mCherry: inhibitors of vaccinia virus infection (mCherry reporter signal) | Vaccinia virus mCherry reporter infection, fluorescence | Potency, µM (series often up to 36.5 µM), actives largely listed as inhibitors | hit rate 0.63% among 310,000; calls by dose curve; tested in A549 cells; note: nearly all actives have a fitted effect of over 35% in size
# Hits are given with their value; 0 = inactive; ? = inconclusive; - = not tested or not shown; [ ] = dose if it differs, or a comment. Unless noted, calls come from the whole dose curve; as a rule, active = well fitted curve in the direction sought with a large enough effect; inconclusive = small, poorly fitted or top-dose-only effect, or another doubt; inactive = no such curve, though single readings can be large; an effect the other way counts as inactive or inconclusive.
SMILES,VACV Venus inh,AMA1 RON2 block,Pf growth 96h,Pf growth 48h,Vaccinia mCherry
Cn1c(SCC(=O)N2c3ccccc3Sc3ccc(Cl)cc32)nnc1-c1ccco1,0,0,1.5µM,9.3µM,0
COC(=O)Cn1c(=NC(=O)c2ccc3c(c2)OCCO3)sc2ccccc21,0[7.34 µM],-,-,-,0[7.34 µM]
COc1cc(NC(=O)Cn2nc(C(F)(F)F)c3c2CCCC3)cc(OC)c1OC,?,0,-,10µM,0
CC(C)OCCCNC(=O)c1ccc2c(c1)N(Cc1c(F)cccc1Cl)C(=O)c1ccccc1S2,0,-,-,-,0
CC(C)CN1CCN(CCCc2ccccc2)C(CCO)C1 (stereo not given),0,0,9.3µM,?,0
O=[N+]([O-])c1cc(C(F)(F)F)cc([N+](=O)[O-])c1N1CCN(S(=O)(=O)c2ccccc2)CC1,0,0,14.7µM,?,0
CC(C)(C)OC(=O)N1CCC(c2c(C(=O)N3CCN(C(=O)c4ccco4)CC3)cnn2-c2cccc(Cl)c2)CC1,0[7.34 µM],0,0,12µM,0
COc1ccc(NC(=O)CN(C)C(=O)c2ccccc2Sc2ncnc3sc(C)c(C)c23)cc1,0,0,?,?,0
Cc1ccc2c(=O)cc(C(=O)Nc3ccc(S(=O)(=O)N4CCCCCC4)cc3)oc2c1,0,-,-,-,0
CC(C)C[C@H](NC(=O)c1[nH]cnc1C(=O)Nc1ccc(CNC(=O)OC(C)(C)C)cc1)C(=O)OC(C)(C)C,?,0,6.57µM,8.28µM,0
Cc1cc(C)c(C#N)c(SCC(=O)c2cccs2)n1,-,0,-,0,-
CCN(CC(=O)Nc1cccc(S(=O)(=O)N(C)c2ccccc2)c1)Cc1ccccc1,-,0,10µM,?,-
COCc1nn2cc(-c3ccc(C)cc3)nc2s1,0,-,-,-,0
Cc1ccc(S(=O)(=O)N2CCCc3cc(NS(=O)(=O)c4ccccc4)ccc32)cc1,0,-,-,-,0
Cc1cc(C)n(-c2nc(NCCN(C)C)c3c4c(sc3n2)COC(C)(C)C4)n1,0,0,?,?,0
CCC(=O)Nc1cccc(-c2nnc(-c3cccc(NC(=O)CC)c3)o2)c1,0,0,1.2µM,5.2µM,0
COCCCNS(=O)(=O)c1cc(-c2onc(C)c2C)ccc1OC,0,-,-,-,0
Cc1cn([C@@H](CCCCNC(=O)OC(C)(C)C)C(=O)NCCCCCCCCCCC(=O)N2CCN(C(=O)OC(C)(C)C)CC2)nn1,?,0,5.2µM,2.6µM,0
CCCCNC(=O)C(c1ccc(OCC(=O)OC)c(C(=O)OC)c1)N(CCOC)C(=O)CCCCCN1C(=O)NC(c2ccc(-c3ccccc3)cc2)C(C(=O)OCc2ccccc2)=C1C (stereo not given),-,-,1.7µM,1.2µM,-
CCOC(=O)c1[nH]c2ccc(OC)cc2c1NC(=O)CN1CCc2ccccc2C1,?,0,12µM,?,?
O=c1cc(-c2ccccc2)c2ccc(O)c(CN3CCCCC3)c2o1,-,0,0,10.4µM,-
O=C(OC1CCCCC1)c1ccc(NC(=O)C2CCCCC2)cc1,?,0,12µM,-,-
CCOC(=O)c1ccc(Nc2ncccc2[N+](=O)[O-])cc1,0,?,0.59µM,0,0
Cc1cc(C(=O)CN2C(=O)NC3(CCCc4ccccc43)C2=O)c(C)n1Cc1ccccc1 (stereo not given),0,0,1.2µM,-,-
Cc1ccccc1NS(=O)(=O)c1ccc(C(=O)N2CCN(c3ccccc3O)CC2)cc1,0,0,5.22µM,13.1µM,0
SMILES,VACV Venus inh,AMA1 RON2 block,Pf growth 96h,Pf growth 48h,Vaccinia mCherry
CC1=C(C(=O)Nc2cccc([N+](=O)[O-])c2)C2(CCC(C)CC2)OC1=O (stereo not given),0,0,0.37µM,?,0
Cc1noc(C)c1COc1ccccc1C(=O)NC(C)c1ccc(Cl)cc1 (stereo not given),-,0,5.2µM,13µM,-
CCc1cccc(C)c1Nc1c(-c2ccc(SC)cc2)nc2sccn12,0,-,-,-,0
CCCCNC(=O)c1ccc2nc(-c3cccs3)c(-c3cccs3)nc2c1,0,-,-,-,0
Cc1cc(-c2ccc(C(C)C)c(S(=O)(=O)NCc3ccco3)c2)on1,-,0,?,0,-
CCN(CC)Cc1cc(Nc2ccnc3cc(Cl)ccc23)ccc1O,0,0,0.0033µM,0.0047µM,0
COC(=O)C1=C(C)NC(=O)/C1=C\c1cc(C)n(-c2ccccc2C)c1C,0,0,9.3µM,-,?
CC(=O)Nc1sc(N/N=C\c2ccccc2)nc1-c1cccs1,0,0,?,?,0
Cc1ccc2c(c1)[nH]c1c(N3CCN(Cc4ccc5c(c4)OCO5)CC3)ncnc12,-,-,-,2.94µM,-
O=C(N/N=C/C(Br)=C\c1ccccc1)c1ccco1,0,0,4.1µM,2.6µM,0
CCN(CC)S(=O)(=O)c1ccc2c(c1)N(CC(=O)N1CCN(c3cccc(C(F)(F)F)c3)CC1)C(=O)CO2,0,-,-,-,0
Cc1cccc(N2CCn3c2nc2c3c(=O)n(CCCc3ccccc3)c(=O)n2C)c1,0,-,-,-,0
Cc1nn(CC(=O)NC2CC2)c(=O)c2cc3cc(F)ccc3n12,0,-,-,-,0
CC(C)(C)n1nc2c(c1NC(=O)c1ccc([N+](=O)[O-])cc1)CS(=O)(=O)C2,0,0,8.3µM,0,0
Cc1ccc(C)c2[nH]c(=O)c(C(c3nnnn3CCc3ccccc3)N3CCOCC3)cc12 (stereo not given),0,0,0,?,-
COCCCNC(=S)N1CCN(S(=O)(=O)c2ccc(OC)cc2)CC1,0,0,0,?,0
CCCCCCCCOC(=O)CCn1[nH]c(=O)c2ccccc2c1=O,0,0,10µM,?,0
CN(C(=O)c1ccc(NC(=O)c2ccco2)cc1)c1ccccc1,-,0,0,0,-
Cc1ccc(S(=O)(=O)CCSc2nc(C)cc(C(F)(F)F)c2C#N)cc1,2.2µM,0,0,?,-
COc1ccc(CCNc2nc(-c3ccc(OC)c(OC)c3)cc(C(F)(F)F)n2)cc1OC,0,-,-,-,0
O=C(COC(=O)c1ccccc1Nc1ccccc1)NCc1ccccc1Cl,0,0,13µM,0,0
C#CC[N+](C)(C)CC#Cc1ccccc1,?,0,0,1.65µM,?
COc1ccc(CN2C(=O)C(C)N(C(=O)c3c(F)cccc3F)c3ccccc32)cc1 (stereo not given),-,0,2.1µM,1.9µM,-
Cc1ccc(C(=O)OCc2c(C)noc2C)cc1NC(=O)c1ccco1,0,0,10µM,0,0
Cc1cc(Cl)ccc1NC(=O)CS(=O)(=O)c1cccc2nsnc12,0,-,-,-,0
O=C(O)c1cc(-c2ccc(C(F)(F)F)cc2)nc2n[nH]c(-c3ccccc3)c12,0,-,-,-,0
O=C(c1ccc(N2CCCC2)c([N+](=O)[O-])c1)N1CCN(S(=O)(=O)c2ccccc2)CC1,0,0,?,10.4µM,0
Cc1cccc(OCC(=O)Nc2cc(C)c(O)c(-c3nc4ccccc4o3)c2)c1,0,-,-,-,?
Cc1ccc(C2(c3noc(CN4CCOCC4)n3)CCCC2)cc1,-,0,?,0,-
O=C1N[C@H](Cc2ccccc2)COC(=O)[C@@H](Cc2ccc(F)cc2)CC/C=C/C[C@H]1CC(=O)N(CCO)Cc1ccccc1,0,0,-,-,0
